Hits are enriched below; roughly 12% of the tested compounds scored in any of these assays.
JMJD2A Tudor inh = blocks the human JMJD2A Tudor domain | 4.4% of 390,000 active | AlphaScreen JMJD2A-Tudor / H3K4me3 peptide binding | AID 504339 | Potency, µM (top dose mostly 114 µM), hits mostly inhibitors | O75164; further: nearly all actives have a fitted effect of over 50% in size
Target sequence (O75164 whole entry, looked up, the tested form may be a part): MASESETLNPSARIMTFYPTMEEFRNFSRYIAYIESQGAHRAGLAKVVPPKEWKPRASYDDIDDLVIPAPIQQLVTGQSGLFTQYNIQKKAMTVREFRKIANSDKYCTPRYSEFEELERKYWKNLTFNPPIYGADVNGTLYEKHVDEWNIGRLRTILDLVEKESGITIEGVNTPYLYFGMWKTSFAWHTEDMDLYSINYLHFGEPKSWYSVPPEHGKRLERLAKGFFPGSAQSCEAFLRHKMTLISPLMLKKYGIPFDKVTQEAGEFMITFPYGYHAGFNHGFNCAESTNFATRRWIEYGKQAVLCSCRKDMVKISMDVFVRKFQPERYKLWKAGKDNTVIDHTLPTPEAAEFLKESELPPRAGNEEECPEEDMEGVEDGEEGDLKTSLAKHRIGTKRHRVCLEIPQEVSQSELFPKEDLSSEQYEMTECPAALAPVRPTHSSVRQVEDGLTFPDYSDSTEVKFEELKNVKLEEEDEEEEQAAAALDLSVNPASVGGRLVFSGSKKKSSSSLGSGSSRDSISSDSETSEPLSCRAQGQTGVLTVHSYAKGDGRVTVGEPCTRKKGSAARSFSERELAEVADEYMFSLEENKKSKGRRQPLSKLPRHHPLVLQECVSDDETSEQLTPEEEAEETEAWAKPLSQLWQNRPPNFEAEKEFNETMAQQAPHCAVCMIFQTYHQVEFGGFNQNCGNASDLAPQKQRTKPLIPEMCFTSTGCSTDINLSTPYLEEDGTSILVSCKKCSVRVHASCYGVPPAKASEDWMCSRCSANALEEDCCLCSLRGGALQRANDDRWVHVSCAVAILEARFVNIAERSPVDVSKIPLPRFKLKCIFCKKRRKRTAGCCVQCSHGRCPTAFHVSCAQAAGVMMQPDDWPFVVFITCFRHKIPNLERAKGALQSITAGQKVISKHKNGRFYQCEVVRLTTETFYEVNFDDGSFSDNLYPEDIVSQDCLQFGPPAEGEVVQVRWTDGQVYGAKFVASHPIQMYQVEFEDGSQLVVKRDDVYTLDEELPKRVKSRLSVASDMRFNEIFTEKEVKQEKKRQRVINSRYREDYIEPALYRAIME
HP1b chromo inh = inhibitors of HP1-beta chromodomain binding to methylated histone tails | P83916 | AlphaScreen HP1-beta / biotin-H3K9me3 peptide binding | Potency, µM (highest dose often 114 µM), most hits filed as inhibitors | 0.56% of 390,000 active | AID 540317; further: nearly all actives have a fitted effect of over 70% in size
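AlphaScreen: HP1-beta (50 nM) preformed 30 min with biotin-H3(1-18)K9me3 peptide (50 nM) in PBS pH 7.4, 0.01% Tween-20. Compound added for 30 min at RT, then streptavidin donor/nickel chelate acceptor beads (10 ug/mL) for 30 min.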
G9a block = blocks human histone lysine methyltransferase G9a; 8.8% of 350,000 active; Potency, µM (titrated, usually from 102 µM), hits mostly inhibitors; AID 504332; G9a H3K9 monomethylation, AlphaScreen, 2 h; Q96KQ7; further: nearly all actives have a fitted effect of over 75% in size
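G9a (20 nM) preincubated 15 min RT with compounds, then 500 nM biotinylated H3K9 peptide and 20 uM SAM added; 2 h RT reaction. Monomethyl-H3K9 product detected by AlphaScreen with anti-H3K9me1 antibody, streptavidin donor and anti-rabbit IgG acceptor beads.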
BAZ2B block = blocks human BAZ2B; Q9UIF8; AlphaScreen BAZ2B-H3K14Ac peptide displacement; Potency, µM (titrated, usually from 114 µM), usual class: inhibitors; 4.4% of 360,000 active; further: nearly all actives have a fitted effect of over 60% in size
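Protein-peptide AlphaScreen: BAZ2B 50 nM, b-H3K14Ac 50 nM, 1x PBS pH 7.4 + 0.01% Tween-20. Preincubation 30 min RT; cpd 30 min RT (top 110 uM); beads 20 min RT, light-protected.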
Sfp inh = blocks B. subtilis Sfp PPTase activity; Biochemical Sfp PPTase activity, qHTS; Potency, µM, most hits filed as inhibitors; Q9F4F7; 3.5% of 310,000 active;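 further: the enzyme is Sfp with the accession as filed and its product quenches rhodamine fluorescence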
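Fluorescence-quenching assay with 15 nM Sfp, 5 uM rhodamine-CoA and 12.5 uM BHQ-2-labelled ybbR peptide in pH 7.6 Hepes/MgCl2 buffer. Enzyme was pre-incubated with compound for 15 min at room temperature. Rate was taken from the 30-min fluorescence change (525/598 nm).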
L3MBTL1 inh = inhibitors of human L3MBTL1; Q9Y468; AlphaScreen L3MBTL1–H3K9me1 peptide binding; Potency, µM (highest dose often 57.1 µM), usual class: inhibitors; 0.66% of 230,000 active; AID 485360; further: nearly all actives have a fitted effect of over 60% in size
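L3MBTL1 (50 nM) pre-complexed 30 min with biotinylated H3(1-15)K9me1 peptide (75 nM), then compounds added for 30 min at room temperature; AlphaScreen streptavidin donor/nickel chelate acceptor beads (10 ug/mL final) read after 30 min dark incubation.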
Large screens that a line does not name were inactive. The call rests on the fitted dose curve; in most records, active means well fitted curve in the direction sought with a large enough effect; inconclusive means small, poorly fitted or top-dose-only effect, or another doubt; inactive means no such curve, though single readings can be large; an effect the other way counts as inactive or inconclusive.

C/C=C/C=C\C(=O)Nc1cccc(C2=NOC3(C2)C[C@@H](C(N)=O)N(C(=O)c2cc([N+](=O)[O-])cc([N+](=O)[O-])c2C)C3)c1 (some centres not stated)	Sfp inh 25.1µM (no result: L3MBTL1 inh)
COc1ccc(C(=O)c2ccc([N+](=O)[O-])cc2Cl)cc1	JMJD2A Tudor inh 56µM, HP1b chromo inh inconclusive, BAZ2B block inconclusive (no result: G9a block)
NS(=O)(=O)c1ccc(CCNc2nc(CN3CCOCC3)nc3sc4c(c23)CCC4)cc1	G9a block 12.6µM
COc1ccccc1CNC(=O)CS(=O)(=O)c1ccc(C)cc1	G9a block 79µM (no result: L3MBTL1 inh)
O=c1c2ccccc2c2ccccc2c(=O)n1-c1ccccc1	G9a block 50µM
O=S(=O)(Nc1ccc(O)c(CN2CCCCC2)c1)c1ccccc1	G9a block 44.7µM
COC(=O)CSC1=C(C#N)C(c2ccccc2)CC(=O)N1 (configuration not stated)	Sfp inh inconclusive
O=C(C1CCN(c2ncnc3c2nc2n3CCCCC2)CC1)N1CCN(c2cccc(Cl)c2)CC1	JMJD2A Tudor inh inconclusive, BAZ2B block 32µM (no result: L3MBTL1 inh)
O=C(CCS(=O)(=O)c1ccc(Cl)cc1)Nc1ccccc1Br	none (no result: L3MBTL1 inh)
O=C(Nc1cccc([N+](=O)[O-])c1)N1CCCc2ccccc21	none (no result: L3MBTL1 inh)
Cc1ccc2nc(COc3ccccc3NC(=O)C(C)(C)C)cc(=O)n2c1	none (no result: Sfp inh, L3MBTL1 inh)
O=C(CCc1ccco1)CCc1ccco1	JMJD2A Tudor inh 56µM, HP1b chromo inh inconclusive (no result: G9a block, BAZ2B block, Sfp inh, L3MBTL1 inh)
Cc1ccc(N(Cc2cc(=O)[nH]c3ccccc23)C(=O)C(C)C)c(C)c1	G9a block inconclusive (no result: L3MBTL1 inh)
CC(C)CC(=O)Nc1ccc(C(=O)OCc2cc(=O)n3nc(C(C)C)sc3n2)cc1	none (no result: Sfp inh, L3MBTL1 inh)
COc1cc(Cl)c(NC(=O)CN2C(=O)c3cccnc3Sc3ccccc32)c(OC)c1	none (no result: Sfp inh, L3MBTL1 inh)
O=C1/C(=C\c2ccc(Cl)c(Cl)c2)CN(C(=O)CCN2CCOCC2)C/C1=C/c1ccc(Cl)c(Cl)c1	JMJD2A Tudor inh 35µM (no result: G9a block, BAZ2B block, Sfp inh, L3MBTL1 inh)
CC(C)CCNC(=O)NC(=O)CSc1ccc(S(=O)(=O)N2CCOCC2)cn1	G9a block 1.6µM (no result: Sfp inh)
COc1ccc(NC2=NC(=S)N(c3ccccc3C)C23CCCCC3)cc1	G9a block inconclusive (no result: L3MBTL1 inh)
COc1ccc(N2CCN(C(=O)c3cc(C4CC4)nn3-c3ccccc3)CC2)cc1	JMJD2A Tudor inh 50.1µM, HP1b chromo inh inconclusive, G9a block inconclusive, BAZ2B block 44.7µM (no result: Sfp inh)
COCCOC(=O)c1c(C)nc(SCC(=O)Nc2ccc(OC)cc2)c(C#N)c1-c1ccco1	G9a block 45µM (no result: L3MBTL1 inh)
COc1ccc(/C=C/C(=O)c2ccc3c(c2)OCO3)c(OC)c1	none
CCN1C(=O)[C@H]2[C@@H](c3ccc(-c4ccc5c(c4)OCO5)cc3)N[C@@](Cc3ccccc3)(C(=O)OC)[C@H]2C1=O	none (no result: G9a block, BAZ2B block, Sfp inh)
CCc1ccc(C2=C(C)C(N3CCC(C(=O)NCCc4ccco4)CC3)=NS2(=O)=O)cc1	none (no result: Sfp inh, L3MBTL1 inh)
CCCCN(CCCC)CC(O)COc1ccc(Br)cc1 (configuration not stated)	JMJD2A Tudor inh 1.4µM, HP1b chromo inh inconclusive, G9a block 7.9µM, BAZ2B block 32µM (no result: L3MBTL1 inh)
Cc1ccc([N+](=O)[O-])c2c1C(N1CCCC1)C(C)(C)O2 (configuration not stated)	G9a block 11.2µM, BAZ2B block inconclusive
Cc1cccc(NC(=O)C2CCCN2S(=O)(=O)c2ccc3nc(-c4ccccc4)[nH]c3c2)c1 (configuration not stated)	BAZ2B block inconclusive (no result: Sfp inh, L3MBTL1 inh)
O=C(NC(=S)Nc1ccc(S(=O)(=O)N2CCCC2)cc1)c1cccs1	Sfp inh inconclusive
CCOC(=O)c1c(NC(=S)Nc2cc([N+](=O)[O-])ccc2OC)sc2c1CCCCC2	G9a block inconclusive, BAZ2B block inconclusive, Sfp inh 22µM (no result: JMJD2A Tudor inh, HP1b chromo inh)
CCN(CC)c1ccc(CNc2nc3ccccc3n2CC)cc1	JMJD2A Tudor inh inconclusive, HP1b chromo inh inconclusive, G9a block 32µM, BAZ2B block 45µM (no result: L3MBTL1 inh)
COc1cc(C(C)=O)ccc1OCC(=O)Nc1cc(Cl)ccc1-n1cncn1	none (no result: Sfp inh)
CC(=O)c1cccc(N(C(=O)Cn2nnc3ccccc32)C(C(=O)NCc2ccccc2)c2ccc(F)cc2)c1 (configuration not stated)	none (no result: Sfp inh, L3MBTL1 inh)
Cc1ccccc1-c1cc2nc(C)c(Cl)c(=O)n2[nH]1	none (no result: G9a block, BAZ2B block, Sfp inh, L3MBTL1 inh)
O=C(NCCCn1ccnc1)/C(=C/c1ccco1)NC(=O)c1ccco1	JMJD2A Tudor inh inconclusive, HP1b chromo inh inconclusive
O=c1c2cc(Br)cc(Br)c2oc2nc3n(c(=O)c12)CCCS3	none (no result: JMJD2A Tudor inh, HP1b chromo inh, L3MBTL1 inh)
Cc1[nH]n(-c2ccc([N+](=O)[O-])cc2)c(=O)c1C=NCCc1ccc(S(N)(=O)=O)cc1	none
Cc1ccc(NC(=S)N/N=C2\CC3CC=CC23)c(C)c1 (configuration not stated)	JMJD2A Tudor inh inconclusive, G9a block inconclusive, Sfp inh 32µM (no result: L3MBTL1 inh)
O=c1c2ccccc2c(=O)n(-c2ccccc2)n1-c1ccccc1	none (no result: G9a block, BAZ2B block, Sfp inh, L3MBTL1 inh)
COc1cccc(C2c3c(ncn(CCN4CCOCC4)c3=N)Oc3ccc4ccccc4c32)c1 (configuration not stated)	none (no result: HP1b chromo inh, G9a block, BAZ2B block, Sfp inh, L3MBTL1 inh)
CCOc1cc(N2CCOCC2)c(OCC)cc1NC(=O)CSc1ncn[nH]1	G9a block 45µM (no result: L3MBTL1 inh)
O=C(NCNC(=O)c1ccccc1)c1ccccc1	none (no result: L3MBTL1 inh)
